In assay [1] the target is Cellular tumor antigen p53 (Homo sapiens) (UniProt P04637). The assay can be described thus: Primary qHTS for small molecule compounds that upregulate eGFP-tagged delta133p53alpha (in N-terminal) cells. (AID 2060322). Further: nearly all actives have a fitted effect of over 75% in size.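 On activation: cells pre-induced with doxycycline then dosed without doxycycline; series mostly up to about 56 µM; 0% = DMSO vehicle and 100% = reference activator.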 The note with it: NCI-H358 eGFP-delta133p53alpha fluorescence, 24 h; activation: hits give high values. A digest of the protocol: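 NCI-H358 cells pre-induced 24 h with 10 ng/ml doxycycline for eGFP-delta133p53alpha, plated dox-free and exposed 24 h at 37C to titrated compounds. Fixed, Hoechst-stained; gated GFP peak intensity by laser scanning cytometry, normalized to DMSO (0%) and 57.5 uM 5-azacytidine (100%).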
Sequence of Cellular tumor antigen p53 (Homo sapiens) (P04637 whole entry, looked up): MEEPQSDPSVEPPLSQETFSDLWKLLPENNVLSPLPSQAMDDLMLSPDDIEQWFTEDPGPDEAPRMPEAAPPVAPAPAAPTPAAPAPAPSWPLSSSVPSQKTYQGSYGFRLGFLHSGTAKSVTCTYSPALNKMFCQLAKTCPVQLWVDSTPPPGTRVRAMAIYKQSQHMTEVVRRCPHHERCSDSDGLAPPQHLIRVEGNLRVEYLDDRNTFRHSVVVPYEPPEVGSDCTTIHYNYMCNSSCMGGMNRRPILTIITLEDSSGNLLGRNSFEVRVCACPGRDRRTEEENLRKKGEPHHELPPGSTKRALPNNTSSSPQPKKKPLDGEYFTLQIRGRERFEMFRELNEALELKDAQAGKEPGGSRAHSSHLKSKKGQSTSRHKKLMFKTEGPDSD
For orientation: Quantitative high-throughput screening tests each substance at several concentrations.

A short description of assay [2]: BET inhibitor-based combinations targeting novel dependencies in MECOM-rearranged (r) AML: SET-2 cell line (AID 2202231). Further: nearly all actives have a fitted effect of over 35% in size.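 On viability: plate controls were DMSO treated cells for no effect and wells without cells for full effect.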 The note with it: SET-2 AML cells viability, CellTiter-Glo luminescence, 48 h; viability: hits give low values, concentration not given here. In short, it runs like this:
(§1)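 A 48 hr incubation preceded viability reading by CellTiter-Glo, with 15 min room-temperature development. Dose series had 11 points; normalization used DMSO and empty wells; AUC was computed and mean-centered per line as Z-AUC.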
A general note: Cellular ATP, detected with luciferase, serves as a proxy for viable cell number.

A short description of assay [3]: BET inhibitor-based combinations targeting novel dependencies in MECOM-rearranged (r) AML: UCSD-AML1 cell line (AID 2202235). Further: nearly all actives have a fitted effect of over 40% in size. A digest of the protocol: (§2)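 Each compound is tested in an 11-point concentration series against 500 seeded cells/well for 48 hr. The luminescent viability signal is normalized to DMSO and blank wells, then reduced to AUC and a cell-line-centred Z-AUC.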

Assay [4] is described as follows: BET inhibitor-based combinations targeting novel dependencies in MECOM-rearranged (r) AML: AML-191 cell line (AID 2202236; further: nearly all actives have a fitted effect of over 35% in size). In short, it runs like this: as §1
The nature of assay [5]: BET inhibitor-based combinations targeting novel dependencies in MECOM-rearranged (r) AML: AML-194 cell line (AID 2202237; further: nearly all actives have a fitted effect of over 40% in size). In short, it runs like this: as §1
Assay [6] can be described thus: BET inhibitor-based combinations targeting novel dependencies in MECOM-rearranged (r) AML: MV-4-11 cell line (AID 2202233). Further: nearly all actives have a fitted effect of over 45% in size. In short, it runs like this:
as §2

Assay [7] is described as follows: BET inhibitor-based combinations targeting novel dependencies in MECOM-rearranged (r) AML: HNT-34 cell line (AID 2202234). Further: nearly all actives have a fitted effect of over 35% in size. A digest of the protocol: as §2
Assay [8] can be described thus: BET inhibitor-based combinations targeting novel dependencies in MECOM-rearranged (r) AML: OCI-AML3 cell line (AID 2202232). Further: nearly all actives have a fitted effect of over 35% in size. As to conditions: Potency: OCI-AML3 viability. In short, it runs like this: as §1

Values joined by “and” are separate entries in the source; they are usually repeats but may differ in a detail not shown here. Equal values may be shown once. Records with an inconclusive call do not appear. A number with no mark means an inactive call. Active and inactive are the calls of the source. The call rests on the fitted dose curve; in most records, active means well fitted curve in the direction sought with a large enough effect; inconclusive means small, poorly fitted or top-dose-only effect, or another doubt; inactive means no such curve, though single readings can be large; an effect the other way counts as inactive or inconclusive.
Potency means the concentration at half of the fitted maximal effect.

For `O=C(/C=C/N1C[C@H]2C[C@@H]1CN2c1ccccn1)c1ccccc1O`, the activation in assay [1] is 21.2%. For the same compound, the Potency in assay [2] is 0.372 µM (active). For the same compound, the Potency result in assay [3], in assay [4] and in assay [5] was “inactive” in each case.
For `C=C1c2cccc(O)c2C(O)=C2C(=O)[C@@]3(O)C(O)=C(C(N)=O)C(=O)[C@@H](N(C)C)[C@@H]3[C@@H](O)[C@H]12`, the activation in assay [1] is 22.8%. In assay [2], the viability is 86.7%. The Potency result in assay [3], in assay [4] and in assay [5] was “inactive” throughout.
For the compound `Nc1nccc(-c2ccc3noc(-c4ccc(Cl)cc4)c3c2)n1`, the Potency was 34.3 µM (active) in assay [1] and 20.9 µM (active) in assay [3]. Also, in assay [2], the viability was 88.8%.
For the compound `CC(C)C[C@H](CC(=O)O)C(=O)N[C@@H](Cc1c[nH]c2ccccc12)C(=O)N[C@@H](C)c1ccccc1`, the activation in assay [1] was -21.8%. Besides, the viability in assay [2] was 104%. In addition, the Potency entry in assay [6] is “inactive”. Also, in assay [5], the Potency was 18.6 µM (active).
In the case of `CC(COc1ccccc1)N(CCCl)Cc1ccccc1` (centres undefined), in assay [1], the activation was -9.21% and 7.69%. Also, the viability in assay [2] was 99.7%. Moreover, the Potency in assay [7] is 16.6 µM (active). Further, the Potency result in assay [3], in assay [4] and in assay [5] was “inactive” each time.
With `CO[C@@H]1[C@H](N(C)C(=O)c2ccccc2)C[C@H]2O[C@]1(C)n1c3ccccc3c3c4c(c5c6ccccc6n2c5c31)C(=O)NC4`, the activation in assay [1] was 25.1%. In addition, the Potency was 3.32 µM (active) in assay [8] and 0.0934 µM (active) in assay [6].
Regarding `CCC(c1ccc(O)cc1)C(CC)c1ccc(O)cc1` (centres undefined), in assay [1], the activation was 3.07%. Besides, the viability in assay [2] was 99.8%. Further, the Potency entry in assay [7] and in assay [3] was “inactive” in each case.
As to `CC[C@H](NC(C)C)[C@H](O)c1ccc(O)c2[nH]c(=O)ccc12`, the activation in assay [1] is -13% and -16.9%. In addition, the Potency result in assay [8], in assay [6], in assay [7], in assay [3], in assay [4] and in assay [5] was “inactive” each time.
As to `CCCCOCCOc1nc(-c2ccc(C(=O)O)c(F)c2)sc1C`, the activation in assay [1] is 13.4%. Further, the viability in assay [2] was 85.8%. For the same compound, the Potency result in assay [3] and in assay [5] was “inactive” throughout. Moreover, the Potency in assay [4] is 2.63 µM (active).
For `CC(C)c1ccccc1Cc1cc(C(=O)Nc2ccc(S(=O)(=O)c3ccccc3C(C)(C)C)cc2)c(O)c(O)c1O`, the activation in assay [1] is -33%. The Potency in assay [8] is 4.68 µM (active); in assay [6] it was 10.5 µM (active); in assay [3], 10.5 µM (active); in assay [4], 9.34 µM (active); in assay [5], 10.5 µM (active).
Regarding `CC1(C)Cc2c(sc(NC(=S)NC(=O)c3ccccc3)c2C(=O)O)CO1`, in assay [1], the activation is -34.5%. The Potency entry in assay [8], in assay [6], in assay [7], in assay [3], in assay [4] and in assay [5] was “inactive” throughout.
Turning to `Nc1ncnc2c1ncn2[C@@H]1O[C@H](CO)[C@@H](O)[C@@H]1O`, the activation in assay [1] was 23.2%. Further, the Potency result in assay [8], in assay [6], in assay [4] and in assay [5] was “inactive” in each case.
In the case of `OC1CCC(Nc2ncc3nc(Nc4c(F)cc(F)cc4F)n([C@@H]4CCOC4)c3n2)CC1` (some centres undefined), the activation in assay [1] is 52.2%. Further, the figures for the Potency in assay [8], in assay [6] and in assay [4] were 18.6 µM (active), 20.9 µM (active) and 16.6 µM (active), respectively. Moreover, in assay [3], the Potency result is “inactive”.
On to `COc1cccc([C@@H](C)NCCCc2ccccc2Cl)c1`, for which the activation in assay [1] is -21.4%. Besides, the Potency in assay [8] is 16.6 µM (active); in assay [6], 20.9 µM (active); in assay [5], 23.5 µM (active).
Regarding `c1cc(-c2cnn3cc(-c4ccc(OCCN5CCCCC5)cc4)cnc23)ccn1`, the activation in assay [1] was 46.6%. For the same compound, the Potency in assay [8] is 8.33 µM (active); in assay [6] it was 0.0833 µM (active); in assay [3] it was 9.34 µM (active); in assay [4] it was 8.33 µM (active); in assay [5], 9.34 µM (active).
For the compound `Oc1ccc(C2CCN(c3ccnc4ccccc34)CC2)cc1O`, the activation in assay [1] is 25.9%. Further, the Potency in assay [8] is 13.2 µM (active); in assay [6], 9.34 µM (active). The Potency entry in assay [3] is “inactive”.
As to `CC1(CN2CCC(n3c(=O)[nH]c4ccccc43)CC2)OCc2ccccc2-n2cccc21` (centres undefined), in assay [1], the activation was -25.4% and -3.95%. For the same compound, the Potency in assay [8] is 16.6 µM (active); in assay [6] it was 14.8 µM (active). Besides, the Potency entry in assay [3] was “inactive”.
As for `NC1=N[C@H]2[C@H](CS[C@H]2CCCCC(=O)O)N1`, the activation in assay [1] is -4.3%. Further, the Potency result in assay [8], in assay [6], in assay [7] and in assay [4] was “inactive” each time.
Regarding `OC[C@H](Cc1ccccc1)Nc1nc(Oc2ccc3c(c2)CCC3)nc2c1ncn2Cc1ccc(-c2ccccc2)cc1`, in assay [1], the activation is -44.8%. For the same compound, the Potency in assay [8] is 8.33 µM (active); in assay [7], 7.42 µM (active); in assay [3], 4.68 µM (active).
`Oc1cc2c(cc1O)C1c3ccc(O)c(O)c3OCC1(O)C2` (centres undefined): the activation in assay [1] was -7.38%. In addition, the Potency in assay [8] is 23.5 µM (active); in assay [6], 23.5 µM (active); in assay [3], 20.9 µM (active).
For `O=C(O)[C@H](O)[C@@H](O)[C@H](O[C@@H]1O[C@H](CO)[C@H](O)[C@H](O)[C@H]1O)[C@H](O)CO`, the activation in assay [1] is -12.6%. Moreover, the Potency result in assay [8], in assay [6], in assay [7], in assay [3] and in assay [5] was “inactive” each time.
For `CC(NCCc1ccc(O)cc1)C(O)c1ccc(O)cc1` (centres undefined), in assay [1], the activation is -5.46%. Besides, the Potency result in assay [8], in assay [7], in assay [3], in assay [4] and in assay [5] was “inactive” each time.
For `O=C1CN2Cc3c(ccc(Cl)c3Cl)N=C2N1`, in assay [1], the activation is -11.4%. For the same compound, the Potency result in assay [8], in assay [6], in assay [7], in assay [3] and in assay [5] was “inactive” throughout.

A word on the viability: it is a read-out of living cells in per cent, often relative to untreated cells.
